We go through 70 compounds from PubChem BioAssay AID485297 (National Center for Advancing Translational Sciences (NCATS), 2010).

About 9,100 (2.8%) of roughly 320,000 compounds were called active. Inconclusive results (about 3%) are left out. The full list was thinned out, with actives kept by preference. A number with no mark means an inactive call. The call rests on the fitted dose curve; in most records, active means well fitted activation curve with a large enough effect; inconclusive means small, poorly fitted or top-dose-only effect; inactive means no such curve, though single readings can be large or run the other way.
Potency means the concentration at half of the fitted maximal effect.

This assay is described as follows: qHTS Assay for Rab9 Promoter Activators. Further: nearly all actives have a fitted effect of over 60% in size. On activation, negative = inhibition: % of control where 0% means no effect. Particulars: Huh7 Rab9 promoter-luciferase reporter, luminescence, 24 h; series mostly up to 9.22 µM; activation, negative = inhibition: at the top concentration. In short, it runs like this:
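Using Huh7 cells stably transfected with Rab9 promoter–luciferase, compounds were incubated 24 h at 37 °C, 5% CO2; luciferase luminescence was read 10 min after reagent addition.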
With `O=C(Nc1ccc(O)cc1)c1ccc(NC(=O)c2ccco2)cc1`, the “activation, negative = inhibition” value was 29.1%.

Consider `COc1ccccc1/C=C/C(=O)OCC(=O)NC1CCCCCC1`, for which the “activation, negative = inhibition” value is -1.16%.

For the compound `CSc1ccccc1-c1nnc(-c2ccc(Cl)cc2)o1`, the Potency was 3.98 µM (active).

Turning to `CCS(=O)(=O)C1=NSC2=NC(=O)/C(=C\c3cc(C)n(-c4cccc(OC)c4)c3C)C(=N)N21`, the “activation, negative = inhibition” value was 11.3%.

As for `Cc1ccc(-n2ncc3c(Nc4cccc(C(=O)O)c4)ncnc32)cc1`, the Potency is 0.355 µM (active).

Regarding `CN(C)CCCN(C(=O)c1ccc(S(=O)(=O)N2CCCCCC2)cc1)c1nc2cc3c(cc2s1)OCCO3`, the “activation, negative = inhibition” value is 0.137%.

In the case of `O=C(CCc1nc2sc3c(c2c(=O)[nH]1)CCCC3)NCC(=O)Nc1ccccc1Br`, the “activation, negative = inhibition” value is -0.0082%.

On to `O=C(c1cn(-c2ccccc2)nc1-c1cccnc1)N1CCN(S(=O)(=O)c2ccccc2F)CC1`, for which the “activation, negative = inhibition” value was 0.673%.

As for `CC(=O)Oc1ccc(-c2cccc(C(=O)N3CCCCC3)c2)cc1`, the “activation, negative = inhibition” value was 11.6%.

Turning to `COc1ccc(CCCc2nnc(SCc3nc4ccccc4c(=O)[nH]3)n2C)cc1`, the “activation, negative = inhibition” value was -0.291%.

Take `COc1ccc(-c2noc(COc3ccc(Cl)c(C)c3)n2)cc1`: the “activation, negative = inhibition” value was 2.26%.

Turning to `Cc1cc(C)cc(NC(=O)N2CCCCCCC2)c1`, the “activation, negative = inhibition” value is -4.2%.

`CCN(CC(=O)NCCc1ccccc1)S(=O)(=O)c1ccc(C)cc1`: the “activation, negative = inhibition” value was 1.84%.

Consider `CCC1=NN2C(=N)/C(=C/c3cc(C)n(-c4ccccc4)c3C)C(=O)N=C2S1`, for which the “activation, negative = inhibition” value is -0.946%.

Consider `O=C(Nc1cccc(Cl)c1)OCc1ccccn1`, for which the Potency is 3.98 µM (active).

With `COc1ccc(C2Nc3ccccc3C(=O)N2Cc2ccccc2)cc1Cn1nnc2ccccc21` (stereo not given), the “activation, negative = inhibition” value is 1.82%.

In the case of `O=C(O)C1CCCCC1C(=O)Nc1ccc(Cl)cc1` (stereo not given), the “activation, negative = inhibition” value was -0.294%.

Take `CC1(C)O[C@@H]2[C@H](O1)[C@@H](COS(=O)(=O)O)O[C@H]2n1cnc2c(=O)[nH]cnc21`: the “activation, negative = inhibition” value was -4.21%.

`CC(=O)NC12CC3CC(C1)CC(C(=O)N1CCN(C(=O)c4ccco4)CC1)(C3)C2`: the “activation, negative = inhibition” value was 2.91%.

Turning to `CC1(C)CC(=O)C=C(c2ccc3ncccc3c2)C1`, the “activation, negative = inhibition” value is -3.31%.

Consider `CC(C)CN(Cc1c(O)ccc2c(=O)c(-c3ccccc3)coc12)CC(C)C`, for which the “activation, negative = inhibition” value was 0.55%.

For the compound `CCCCC(CC)C(=O)Nc1ccc(Cl)cn1` (stereo not given), the “activation, negative = inhibition” value was -2.96%.

For `OC(c1nnc(-c2ccccc2)o1)c1cccs1` (stereo not given), the Potency is 4.47 µM (active).

Consider `CC(C)(C)OC(=O)N/N=C/c1ccc(C(=O)O)cc1`, for which the “activation, negative = inhibition” value was 10.3%.

For the compound `CCc1ccccc1NC(=O)CN(C)C(=O)c1cc(C2CC2)nn1-c1ccccc1`, the “activation, negative = inhibition” value is -6.71%.

Turning to `CNS(=O)(=O)c1ccc(C(=O)NCC(=O)NCCc2ccc3c(c2)OCCO3)cc1`, the “activation, negative = inhibition” value was -3.12%.

`O=C(Nc1ccccc1N1CCN(c2ccccc2)CC1)c1cccc(F)c1`: the “activation, negative = inhibition” value was -3.36%.

Regarding `CCCc1cc(C(=O)Nc2ccc(Cl)cn2)cs1`, the Potency is 0.447 µM (active).

Take `O=C(Nc1ccc(C(=O)N2CCCCC2)cc1)c1cccc([N+](=O)[O-])c1`: the “activation, negative = inhibition” value was 2.09%.

As for `Cc1cccc(C)c1NC(=O)CNC(=O)C1CCCC1`, the “activation, negative = inhibition” value is -1.31%.

With `COc1cccc(-c2ccc3c(c2)S(=O)(=O)c2cccc(C(=O)O)c2C3=O)c1OC`, the “activation, negative = inhibition” value was -4.96%.

As for `CC(C)c1cc(C(N)=O)c(NC(=O)c2cccc(COc3ccc(Br)cc3)c2)s1`, the Potency was 1.26 µM (active).

Turning to `Cc1cc(NC(=O)CSc2nc3c(cc2C#N)CCCCC3)no1`, the Potency was 2 µM (active).

`CCN(CC(=O)Nc1ccc(OC)cc1)C(=O)CSCc1ccc(C)cc1`: the “activation, negative = inhibition” value was -5.85%.

Regarding `Brc1ccc(-c2csc(N/N=C/c3cccnc3)n2)cc1`, the “activation, negative = inhibition” value was 9.43%.

For the compound `COc1cccc(C(=O)Nc2nnc(S(=O)(=O)N3CCCCC3)s2)c1`, the “activation, negative = inhibition” value was 3.53%.

`CS(=O)(=O)c1sc2nc(-c3ccccc3)cc(-c3ccccc3)c2c1N`: the “activation, negative = inhibition” value was -6.49%.

`CCOc1ccc(C(=O)CCC(=O)NC2=NCCS2)cc1`: the “activation, negative = inhibition” value was 0.981%.

Consider `Cc1cc(C(=O)OCC(=O)Nc2ccccc2Cl)c(C)o1`, for which the “activation, negative = inhibition” value is -6.44%.

With `N/C(=N\OC(=O)N1c2ccccc2Sc2ccccc21)c1ccc(Br)cc1`, the “activation, negative = inhibition” value was -1.25%.

As to `CCc1ccccc1OCC(=O)Nc1ccc(C)c(S(=O)(=O)N2CCCCCC2)c1`, the “activation, negative = inhibition” value is 0.199%.

Take `Cc1ccc(C)c(NC(=O)C(c2ccccc2)N2CCN(CC(=O)NC3CC3)CC2)c1` (stereo not given): the “activation, negative = inhibition” value is -2.84%.

In the case of `Cc1ccc2[nH]cc(CCCN3C(=O)c4ccccc4C3=O)c2c1`, the “activation, negative = inhibition” value was -0.334%.

With `CN(C)CCN=c1cc(-c2ccccc2)oc2ccc(Cl)cc12`, the Potency is 2.82 µM (active).

With `COc1ccc(C(=O)NC2CCN(C(=S)Nc3ccccc3)CC2)cc1`, the “activation, negative = inhibition” value is 3.06%.

In the case of `O=C(NCCc1c[nH]c2ccccc12)c1cc2ccccc2oc1=O`, the Potency is 3.98 µM (active).

For the compound `CCN(CC)S(=O)(=O)c1ccc(CNC(=O)CN2C(=O)NC3(CCc4ccccc43)C2=O)cc1` (stereo not given), the “activation, negative = inhibition” value was -4.71%.

Consider `Cn1nc(C(=O)OCC(=O)N(Cc2ccccc2)C(C)(C)C)c2ccccc2c1=O`, for which the “activation, negative = inhibition” value is -5.8%.

Turning to `Cc1ccc(C(=O)Nc2nnc(-c3cccs3)s2)cc1C`, the Potency is 3.55 µM (active).

Take `CN(CC(=O)Nc1ccc(Cl)c(C(F)(F)F)c1)C(=O)CCC(=O)c1ccccc1`: the “activation, negative = inhibition” value is 2.04%.

In the case of `CC(=O)c1c(C)[nH]c(C(=O)OCC(=O)Nc2c(C)n(C)n(-c3ccccc3)c2=O)c1C`, the “activation, negative = inhibition” value was -1.35%.

Regarding `COn1c(-c2ccc(Cl)cc2Cl)nc2ncccc21`, the “activation, negative = inhibition” value is -2.3%.

As for `COc1ccc(-c2n[nH]c(C)c2-c2ccccc2OC)c(O)c1`, the “activation, negative = inhibition” value is -13%.

With `O=C1Cc2cc(S(=O)(=O)Nc3cccc(F)c3)ccc2N1`, the “activation, negative = inhibition” value is 1.59%.

In the case of `O=C1c2ccccc2C(=O)N1CCC#Cc1ccc2cc(C3(O)CCCCC3)oc(=O)c2c1`, the “activation, negative = inhibition” value was -4.71%.

Regarding `CCOC(=O)N1CCN(C(=O)COc2ccc3oc4c(c3c2)CCCC4)CC1`, the “activation, negative = inhibition” value is 8.64%.

In the case of `O=C(CSc1ncnc2sccc12)N1CCN(C(=O)c2cccs2)CC1`, the “activation, negative = inhibition” value was 0.66%.

With `CCCCC/C=C/C1=CC(=O)C[C@H](c2ccc(Cl)cc2)C1`, the “activation, negative = inhibition” value was 1.49%.

On to `CC(C)N(Cc1nc(-c2ccc3c(c2)OCO3)no1)CC1CCC(=O)N1` (stereo not given), for which the “activation, negative = inhibition” value is -1.11%.

As for `CC(C)Cc1nnc(NC(=O)CCc2ccccc2)s1`, the “activation, negative = inhibition” value was 4.03%.

On to `CCN(CC(=O)Nc1c(F)cccc1F)C(=O)c1ccc(-c2ccc(C(C)=O)cc2)o1`, for which the “activation, negative = inhibition” value is -4.82%.

In the case of `COC(=O)[C@@H]1CCCN1C(=O)c1cc(COc2cccc3cccnc23)on1`, the “activation, negative = inhibition” value was 1.02%.

In the case of `COc1ccc(/C=C/c2noc(-c3ccccc3OC(C)=O)n2)cc1`, the Potency was 2.24 µM (active).

Take `NC(=O)c1sc2nc3c(c(-c4ccccc4)c2c1N)CCC3`: the “activation, negative = inhibition” value was -1.61%.

For the compound `C=CCSc1ccc(S(=O)(=O)N2CCN(C)CC2)cn1`, the “activation, negative = inhibition” value is -0.521%.

`CC(=O)c1cc(C#N)c(SCC(=O)Nc2nccs2)nc1C`: the Potency was 1.26 µM (active).

Regarding `COc1ccc2[nH]cc(CCN3C(=O)c4ccc(C(=O)O)cc4C3=O)c2c1`, the Potency was 1 µM (active).

As for `N/C(=N\OC(=O)/C=C/c1ccccc1)c1ccc(Br)cc1`, the “activation, negative = inhibition” value is 3.85%.

On to `C[C@H](OC(=O)n1ccnc1)[C@@H]1O[C@@]2(C)CCC[C@@H]1O2`, for which the “activation, negative = inhibition” value is 0.69%.

Consider `O=C(Cc1cccs1)NCc1cccc(C(F)(F)F)c1`, for which the Potency was 2.51 µM (active).
